Reference: PubChem BioAssay (NCI)
About 83,000 compounds went through this panel and 20% of them were active in at least one assay; those are over-represented in the sample as a whole.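 Results are percent growth after 48 hours of single-concentration exposure. 100 means growth as in untreated cells, lower positive values show inhibition; negative values down to -100 show cell death.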 Values without a mark were called inactive. Activity calls are given as the source filed them. The calls were made as follows: active = growth percent below 10; inactive = the rest.

How the values were obtained:
Test in all cases: NCI-60 one-dose screen, 48 h (100 = growth as untreated, 0 = no growth, -100 = all killed)
Details in all cases: 10 µM unless noted
SK-MEL-2 melanoma = system: SK-MEL-2 melanoma
EKVX NSCLC = system: EKVX NSCLC
SN12C renal = system: SN12C renal
UO-31 renal = system: UO-31 renal
TK-10 renal = system: TK-10 renal
ACHN renal = system: ACHN renal
CAKI-1 renal = system: CAKI-1 renal
A498 renal = system: A498 renal
CCRF-CEM leukemia = system: CCRF-CEM leukemia
MOLT-4 leukemia = system: MOLT-4 leukemia

SMILES | growth (SK-MEL-2 melanoma) | growth (EKVX NSCLC) | growth (SN12C renal) | growth (UO-31 renal) | growth (TK-10 renal) | growth (ACHN renal) | growth (CAKI-1 renal) | growth (A498 renal) | growth (CCRF-CEM leukemia) | growth (MOLT-4 leukemia)
Cc1ccccc1NC(=O)N/C(N)=N/c1nc(C)c(C)s1 | 53.9% | 55% | 39.7% | 54.9% | 70.3% | 46.5% | 31.1% | -17.7% (active) | 13.3% | 30.1%
COc1ccc(C2C(c3nn[nH]n3)=C(N)Oc3c2ccc2ccccc32)cc1 (stereo not given) | 61.5% | 83.4% | 64.9% | 45.1% | 43.8% | 68.6% | 34.3% | 26.5% | 75.3% | 52.6%
Cc1ccc(S(=O)(=O)NCC[C@@H]2C[C@H]2c2cc3ccccc3s2)cc1 | 111% | 95% | 91.6% | 84% | 110% | 102% | 79.6% | 81.7% | 96.4% | 92.6%
NS(=O)(=O)c1ccc(-n2nc(C(=O)N/N=C\c3ccc(F)cc3)cc2-c2ccc(Cl)cc2)cc1 | 96.5% | 75.1% | 90.7% | 62.4% | 136% | 90% | 60.6% | 68.5% | 103% | 89.2%
CC(C)C(NC(=O)C1(NC(=O)OCc2ccccc2)CCCC1)C(=O)O (stereo not given) | 107% | 110% | 102% | 81% | 108% | 96.8% | 102% | 102% | 104% | 96%
O=C(c1ccccc1)c1c(/C=C/c2ccc(Cl)cc2)nc2ccccc2c1/C=C/c1cccs1 | 103% | 88.2% | 90.2% | 82.9% | 99% | 93.8% | 81.2% | 77.1% | 96.4% | 94.2%
N/C(=N/N=C/c1ccccc1)N/N=C\c1ccccc1 | 42.1% | 76.5% | 67.4% | 68.2% | 73.9% | 76% | 62.9% | 66.6% | 50.6% | 30.4%
COc1cccc(/C=C/C(=O)c2c(C)nc3ccccc3c2/C=C/c2ccc(C)cc2)c1OC | 77.2% | 80.8% | 52.1% | 54.3% | 118% | 52.9% | 57% | 73.8% | 16.6% | 11.3%
COc1ccc(NC(=O)CSc2nc(C)c(C(C)=O)n2-c2ccc(Cl)cc2)cc1 | 102% | 95.5% | 92.5% | 102% | 125% | 99% | 97.8% | 75.6% | 108% | 91%
CN(c1ccccc1)c1ccc2c(c1)OCCC21CC1Nc1cnccc1C(=O)O (stereo not given) | 97.5% | 93.1% | 82.9% | 87.4% | 79.5% | 66.7% | 76.3% | 59.7% | 47.2% | 45.8%
CC(C)=C[C@@H]1c2c(c3ccccc3n(C)c2=O)O[C@H]2c3c(c4ccccc4n(C)c3=O)OC(C)(C)[C@@H]12 | 66.4% | 90.9% | 115% | 63.1% | 123% | 70.4% | 87.7% | 102% | 46.6% | 39.5%
CCOP(=O)(OCC)C1CP(=O)(c2ccccc2)CC(C)=C1Cl (stereo not given) | 102% | 107% | 96% | 68.1% | 77.1% | 109% | 108% | 111% | -90.6% (active) | 93%
COc1ccc(S(=O)(=O)NCCNc2nccc(-c3c(-c4cccc(F)c4)nc4sccn34)n2)cc1 | 58.1% | 39.7% | 30.7% | 20.3% | 55.8% | 15.8% | 28.2% | 43.1% | 32.3% | 33.9%
NC(=S)N/N=C/Cc1ccccc1 | 106% | 89.1% | 102% | 64.4% | 107% | 102% | 116% | 99.8% | 69.9% | 78.7%
O=C(N/N=C/C=C/c1ccc([N+](=O)[O-])o1)c1cc2ccccc2cc1O | -44.6% (active) | -15.9% (active) | -10.7% (active) | -71.9% (active) | 2.31% (active) | -3% (active) | 12.7% | -82.4% (active) | 5.15% (active) | 4.89% (active)
CCCCNC(=O)Oc1ccc2c(=O)c3sc4c(=O)c5ccccc5c(=O)c4c3c(=O)c2c1 | -54.7% (active) | -77.7% (active) | -86.3% (active) | -56.7% (active) | -95.2% (active) | -88.9% (active) | -75.4% (active) | -98.8% (active) | -29.4% (active) | -44.4% (active)
Cc1nn(-c2ccccc2)c(Cl)c1/C=C(/NC(=O)c1ccccc1)c1nc2ccccc2[nH]1 | 111% | 94.4% | 91.2% | 80.2% | 106% | 92.4% | 84.1% | 88.2% | 86.5% | 79.9%
Cc1ccc(S(=O)(=O)Oc2cc(OS(=O)(=O)c3ccc(C)cc3)cc(OS(=O)(=O)c3ccc(C)cc3)c2)cc1 | 91.5% | 106% | 107% | 71.8% | 156% | 114% | 84.2% | 96.9% | 95.7% | 82.2%
C=C(C)[C@@H]1CC=C2c3sc(-c4ccc(C)cc4)nc3C[C@@H](C)[C@]2(C)C1 | 105% | 95.1% | 98.8% | 78% | 113% | 102% | 90.6% | 106% | 99.4% | 98%
CCCCc1ccc(Nc2ccc(Nc3ccc(CCCC)cc3S(=O)(=O)O)c3c2C(=O)c2ccccc2C3=O)c(S(=O)(=O)O)c1 | 67.1% | 83.3% | 91% | 66.5% | 114% | 94.5% | 95.6% | 119% | 80.9% | 96.8%
COc1cc(C2NC(=O)c3ccccc3N2)ccc1OCCCCCOc1c(OC)cc(C2=NOC(c3cc(OC)c(OC)c(OC)c3)C2)cc1OC (stereo not given) | 76.9% | 50.6% | 92.6% | 69.2% | 100% | 41.3% | 89.2% | 99.3% | 44.8% | 24.6%
